This is an account of results in ChEMBL document CHEMBL2218924, “A broad activity screen in support of a chemogenomic map for kinase signalling research and drug discovery” (Biochem J, 2013).

For assay [1], the target named is Homeodomain-interacting protein kinase 3 (Homo sapiens) (UniProt Q9H422). Conditions: at 10 µM; call rule not given here.
The target of assay [2] is T1, Serine/threonine-protein kinase haspin (Homo sapiens) (UniProt Q8TF76).
T1 sequence (whole entry): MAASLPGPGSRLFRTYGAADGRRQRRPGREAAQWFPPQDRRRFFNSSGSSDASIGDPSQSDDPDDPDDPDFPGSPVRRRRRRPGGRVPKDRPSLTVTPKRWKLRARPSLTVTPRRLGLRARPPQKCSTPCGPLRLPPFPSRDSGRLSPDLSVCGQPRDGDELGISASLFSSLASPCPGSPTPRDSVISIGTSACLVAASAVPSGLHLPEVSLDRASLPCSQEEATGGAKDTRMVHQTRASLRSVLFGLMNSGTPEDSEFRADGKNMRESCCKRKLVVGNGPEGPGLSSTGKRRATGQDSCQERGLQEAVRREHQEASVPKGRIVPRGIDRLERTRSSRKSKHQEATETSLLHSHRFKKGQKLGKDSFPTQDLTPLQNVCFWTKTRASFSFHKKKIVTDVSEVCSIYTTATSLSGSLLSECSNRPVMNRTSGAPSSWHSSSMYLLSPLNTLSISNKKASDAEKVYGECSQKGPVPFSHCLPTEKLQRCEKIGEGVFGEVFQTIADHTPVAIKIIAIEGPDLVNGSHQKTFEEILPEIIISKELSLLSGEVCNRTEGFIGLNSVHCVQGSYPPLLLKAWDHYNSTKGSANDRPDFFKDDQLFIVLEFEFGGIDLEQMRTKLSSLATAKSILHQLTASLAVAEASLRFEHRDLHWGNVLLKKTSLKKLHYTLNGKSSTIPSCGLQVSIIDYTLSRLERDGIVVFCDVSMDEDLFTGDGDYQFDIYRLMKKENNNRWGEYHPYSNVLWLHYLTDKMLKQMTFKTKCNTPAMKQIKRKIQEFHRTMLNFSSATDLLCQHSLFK
The note with it: at 1 µM.

Assay [3] concerns the target T1, Serine/threonine-protein kinase haspin (Homo sapiens). The note with it: at 10 µM.
Assay [4] addresses Tyrosine-protein kinase HCK (Homo sapiens) (UniProt P08631). Conditions: at 1 µM.
The target is the same in assay [5]. Conditions: at 10 µM.
The target is the same in assay [6]. Conditions: at 1 µM. The source holds these as a separate data set.
The target is the same in assay [7]. The note with it: at 10 µM. The source holds these as a separate data set.
The target of assay [8] is Insulin-like growth factor 1 receptor (Homo sapiens) (UniProt P08069). The note with it: at 1 µM.
Insulin-like growth factor 1 receptor (Homo sapiens), sequence (P08069 31-736 limits assumed): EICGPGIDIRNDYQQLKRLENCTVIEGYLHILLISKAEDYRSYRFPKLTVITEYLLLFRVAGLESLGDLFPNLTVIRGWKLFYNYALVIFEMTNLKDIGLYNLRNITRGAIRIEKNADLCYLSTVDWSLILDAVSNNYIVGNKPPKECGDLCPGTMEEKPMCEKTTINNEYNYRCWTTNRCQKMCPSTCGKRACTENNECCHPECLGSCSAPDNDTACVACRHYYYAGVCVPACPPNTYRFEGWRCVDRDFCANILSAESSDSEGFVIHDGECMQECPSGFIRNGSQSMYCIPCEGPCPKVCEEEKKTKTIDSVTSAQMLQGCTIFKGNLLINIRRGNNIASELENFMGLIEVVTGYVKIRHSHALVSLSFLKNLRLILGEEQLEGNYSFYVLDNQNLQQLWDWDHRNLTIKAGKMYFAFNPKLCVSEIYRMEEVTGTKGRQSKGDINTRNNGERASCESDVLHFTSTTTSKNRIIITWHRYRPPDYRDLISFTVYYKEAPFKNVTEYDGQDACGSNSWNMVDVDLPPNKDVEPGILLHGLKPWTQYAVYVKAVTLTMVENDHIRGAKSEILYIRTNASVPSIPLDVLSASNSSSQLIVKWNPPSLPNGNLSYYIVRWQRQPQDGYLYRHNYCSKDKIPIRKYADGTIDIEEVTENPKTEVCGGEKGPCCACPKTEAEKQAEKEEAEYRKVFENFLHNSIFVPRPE
Insulin-like growth factor 1 receptor (Homo sapiens), sequence (P08069 741-1367 limits assumed): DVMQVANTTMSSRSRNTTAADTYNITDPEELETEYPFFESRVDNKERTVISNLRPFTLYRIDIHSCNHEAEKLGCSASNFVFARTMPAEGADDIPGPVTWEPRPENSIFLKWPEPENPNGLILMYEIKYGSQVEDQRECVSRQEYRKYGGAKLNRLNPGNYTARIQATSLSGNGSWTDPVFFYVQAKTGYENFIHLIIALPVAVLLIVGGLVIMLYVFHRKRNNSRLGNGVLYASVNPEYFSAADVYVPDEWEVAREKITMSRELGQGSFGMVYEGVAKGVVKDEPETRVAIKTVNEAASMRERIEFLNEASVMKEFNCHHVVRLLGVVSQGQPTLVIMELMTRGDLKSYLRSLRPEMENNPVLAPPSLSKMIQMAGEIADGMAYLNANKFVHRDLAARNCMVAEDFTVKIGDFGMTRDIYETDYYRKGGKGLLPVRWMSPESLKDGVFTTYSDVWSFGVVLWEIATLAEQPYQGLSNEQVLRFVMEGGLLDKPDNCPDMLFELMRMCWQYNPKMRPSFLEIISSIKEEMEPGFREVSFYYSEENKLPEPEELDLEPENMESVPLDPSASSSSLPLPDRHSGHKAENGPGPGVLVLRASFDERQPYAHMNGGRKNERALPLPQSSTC
Assay [9] shares this target. Conditions: at 10 µM.
Assay [10] has as its target T2, Protein kinase C zeta type (Homo sapiens) (UniProt Q05513).
T2 sequence (whole entry): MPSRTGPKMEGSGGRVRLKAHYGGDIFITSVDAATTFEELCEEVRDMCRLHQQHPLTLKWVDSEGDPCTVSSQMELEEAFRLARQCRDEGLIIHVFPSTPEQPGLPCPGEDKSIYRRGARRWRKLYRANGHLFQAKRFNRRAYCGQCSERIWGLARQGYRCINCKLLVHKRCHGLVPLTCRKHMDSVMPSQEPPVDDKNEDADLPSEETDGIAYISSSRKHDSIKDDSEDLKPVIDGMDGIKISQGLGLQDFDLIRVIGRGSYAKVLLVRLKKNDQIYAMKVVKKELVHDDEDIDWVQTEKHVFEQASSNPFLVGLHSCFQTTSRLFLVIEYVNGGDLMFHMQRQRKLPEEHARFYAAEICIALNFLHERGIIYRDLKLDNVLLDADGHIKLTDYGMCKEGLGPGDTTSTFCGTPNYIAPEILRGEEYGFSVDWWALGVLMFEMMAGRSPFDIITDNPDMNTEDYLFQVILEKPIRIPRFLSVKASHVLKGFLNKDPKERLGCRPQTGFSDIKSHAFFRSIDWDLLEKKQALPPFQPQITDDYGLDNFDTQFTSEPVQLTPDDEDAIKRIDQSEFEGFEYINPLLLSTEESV
Conditions: at 10 µM.

The target in assay [11] is Protein kinase C eta type (Homo sapiens) (UniProt P24723). The note with it: at 1 µM.
Protein kinase C eta type (Homo sapiens), sequence (P24723 whole entry): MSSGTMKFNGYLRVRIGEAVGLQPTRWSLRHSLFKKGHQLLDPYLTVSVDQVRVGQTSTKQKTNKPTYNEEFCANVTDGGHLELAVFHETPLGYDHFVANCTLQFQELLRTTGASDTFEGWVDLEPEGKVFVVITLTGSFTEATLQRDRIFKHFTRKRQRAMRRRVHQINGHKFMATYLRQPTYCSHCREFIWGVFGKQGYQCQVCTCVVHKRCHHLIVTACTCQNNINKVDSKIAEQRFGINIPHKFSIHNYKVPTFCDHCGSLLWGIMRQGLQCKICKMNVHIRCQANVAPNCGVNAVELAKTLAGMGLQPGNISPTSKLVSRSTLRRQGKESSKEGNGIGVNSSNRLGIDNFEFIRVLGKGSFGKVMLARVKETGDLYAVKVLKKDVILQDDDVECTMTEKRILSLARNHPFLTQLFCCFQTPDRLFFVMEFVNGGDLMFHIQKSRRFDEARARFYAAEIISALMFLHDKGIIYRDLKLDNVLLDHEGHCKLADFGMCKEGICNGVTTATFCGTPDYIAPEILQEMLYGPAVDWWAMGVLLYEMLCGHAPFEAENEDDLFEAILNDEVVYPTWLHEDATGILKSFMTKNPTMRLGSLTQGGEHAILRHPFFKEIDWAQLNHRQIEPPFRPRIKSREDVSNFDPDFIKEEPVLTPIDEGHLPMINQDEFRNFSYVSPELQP
For assay [12] the target is unchanged. The note with it: at 10 µM.
In assay [13] the target is Protein kinase C theta type (Homo sapiens) (UniProt Q04759). Conditions: at 1 µM.
Protein kinase C theta type (Homo sapiens), sequence (Q04759 whole entry, looked up): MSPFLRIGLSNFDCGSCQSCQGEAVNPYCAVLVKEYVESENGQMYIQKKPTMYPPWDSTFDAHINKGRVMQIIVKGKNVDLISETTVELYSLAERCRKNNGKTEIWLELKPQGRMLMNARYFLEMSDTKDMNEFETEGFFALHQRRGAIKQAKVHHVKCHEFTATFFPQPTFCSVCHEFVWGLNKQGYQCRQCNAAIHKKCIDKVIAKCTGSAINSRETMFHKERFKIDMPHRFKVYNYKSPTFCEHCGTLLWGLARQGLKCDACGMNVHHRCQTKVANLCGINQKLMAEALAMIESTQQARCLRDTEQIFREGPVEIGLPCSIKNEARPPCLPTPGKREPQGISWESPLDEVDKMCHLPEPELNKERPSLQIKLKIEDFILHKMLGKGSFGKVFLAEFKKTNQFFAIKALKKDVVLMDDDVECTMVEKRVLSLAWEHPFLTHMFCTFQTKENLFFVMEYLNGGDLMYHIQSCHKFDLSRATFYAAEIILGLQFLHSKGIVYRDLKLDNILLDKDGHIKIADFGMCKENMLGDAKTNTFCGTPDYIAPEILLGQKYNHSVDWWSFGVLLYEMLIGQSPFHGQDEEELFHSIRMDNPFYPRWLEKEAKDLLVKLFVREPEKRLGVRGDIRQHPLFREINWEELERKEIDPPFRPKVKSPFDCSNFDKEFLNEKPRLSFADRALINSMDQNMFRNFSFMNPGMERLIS
Assay [14] shares this target. Conditions: at 10 µM.
For assay [15], the target named is T3, Protein kinase C iota type (Homo sapiens) (UniProt P41743).
T3 sequence (whole entry): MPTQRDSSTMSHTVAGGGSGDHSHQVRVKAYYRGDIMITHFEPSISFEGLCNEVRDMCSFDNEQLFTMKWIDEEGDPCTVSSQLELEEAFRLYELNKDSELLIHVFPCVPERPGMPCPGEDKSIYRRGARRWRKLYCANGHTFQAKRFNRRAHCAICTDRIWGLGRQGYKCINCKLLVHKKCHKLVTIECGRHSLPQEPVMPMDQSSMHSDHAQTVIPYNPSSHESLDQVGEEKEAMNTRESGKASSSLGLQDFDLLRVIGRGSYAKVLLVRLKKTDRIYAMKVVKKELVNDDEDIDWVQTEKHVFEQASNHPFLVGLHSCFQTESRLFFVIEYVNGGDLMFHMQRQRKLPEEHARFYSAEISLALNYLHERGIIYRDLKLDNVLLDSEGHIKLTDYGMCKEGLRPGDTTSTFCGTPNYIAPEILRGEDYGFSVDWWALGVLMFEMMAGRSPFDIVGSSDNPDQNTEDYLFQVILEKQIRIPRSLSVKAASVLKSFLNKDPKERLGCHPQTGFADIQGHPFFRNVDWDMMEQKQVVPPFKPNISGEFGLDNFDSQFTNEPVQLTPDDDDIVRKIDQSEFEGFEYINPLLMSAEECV
The note with it: at 10 µM.

Assay [16] has as its target T4, Serine/threonine-protein kinase D1 (Homo sapiens) (UniProt Q15139).
T4 sequence (whole entry): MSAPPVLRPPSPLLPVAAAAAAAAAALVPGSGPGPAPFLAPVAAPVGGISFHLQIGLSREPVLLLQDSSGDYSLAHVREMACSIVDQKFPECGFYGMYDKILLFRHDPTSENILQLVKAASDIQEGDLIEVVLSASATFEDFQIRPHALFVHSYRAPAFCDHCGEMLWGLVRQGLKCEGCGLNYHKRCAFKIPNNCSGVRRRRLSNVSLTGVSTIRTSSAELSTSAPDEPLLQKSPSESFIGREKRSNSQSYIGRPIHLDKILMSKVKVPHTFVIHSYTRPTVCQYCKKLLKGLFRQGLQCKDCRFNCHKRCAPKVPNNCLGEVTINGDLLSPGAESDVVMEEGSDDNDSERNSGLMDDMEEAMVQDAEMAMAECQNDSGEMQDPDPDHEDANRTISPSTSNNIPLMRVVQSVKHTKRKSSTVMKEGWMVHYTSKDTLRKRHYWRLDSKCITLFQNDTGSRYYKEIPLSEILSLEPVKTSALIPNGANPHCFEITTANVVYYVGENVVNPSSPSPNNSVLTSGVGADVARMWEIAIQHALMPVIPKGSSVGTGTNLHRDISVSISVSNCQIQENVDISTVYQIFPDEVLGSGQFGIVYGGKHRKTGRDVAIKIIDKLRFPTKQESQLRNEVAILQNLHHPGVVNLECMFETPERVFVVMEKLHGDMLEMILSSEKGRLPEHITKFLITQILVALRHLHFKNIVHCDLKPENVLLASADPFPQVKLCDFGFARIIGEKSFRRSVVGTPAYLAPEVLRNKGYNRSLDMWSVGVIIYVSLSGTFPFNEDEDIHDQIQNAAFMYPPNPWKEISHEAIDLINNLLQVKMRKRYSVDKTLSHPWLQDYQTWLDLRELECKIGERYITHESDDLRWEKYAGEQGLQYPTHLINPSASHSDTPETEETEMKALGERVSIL
Conditions: at 1 µM.

Assay [17] addresses T4, Serine/threonine-protein kinase D1 (Homo sapiens). Conditions: at 10 µM.
The target in assay [18] is T5, Serine/threonine-protein kinase D2 (Homo sapiens) (UniProt Q9BZL6).
T5 sequence (whole entry): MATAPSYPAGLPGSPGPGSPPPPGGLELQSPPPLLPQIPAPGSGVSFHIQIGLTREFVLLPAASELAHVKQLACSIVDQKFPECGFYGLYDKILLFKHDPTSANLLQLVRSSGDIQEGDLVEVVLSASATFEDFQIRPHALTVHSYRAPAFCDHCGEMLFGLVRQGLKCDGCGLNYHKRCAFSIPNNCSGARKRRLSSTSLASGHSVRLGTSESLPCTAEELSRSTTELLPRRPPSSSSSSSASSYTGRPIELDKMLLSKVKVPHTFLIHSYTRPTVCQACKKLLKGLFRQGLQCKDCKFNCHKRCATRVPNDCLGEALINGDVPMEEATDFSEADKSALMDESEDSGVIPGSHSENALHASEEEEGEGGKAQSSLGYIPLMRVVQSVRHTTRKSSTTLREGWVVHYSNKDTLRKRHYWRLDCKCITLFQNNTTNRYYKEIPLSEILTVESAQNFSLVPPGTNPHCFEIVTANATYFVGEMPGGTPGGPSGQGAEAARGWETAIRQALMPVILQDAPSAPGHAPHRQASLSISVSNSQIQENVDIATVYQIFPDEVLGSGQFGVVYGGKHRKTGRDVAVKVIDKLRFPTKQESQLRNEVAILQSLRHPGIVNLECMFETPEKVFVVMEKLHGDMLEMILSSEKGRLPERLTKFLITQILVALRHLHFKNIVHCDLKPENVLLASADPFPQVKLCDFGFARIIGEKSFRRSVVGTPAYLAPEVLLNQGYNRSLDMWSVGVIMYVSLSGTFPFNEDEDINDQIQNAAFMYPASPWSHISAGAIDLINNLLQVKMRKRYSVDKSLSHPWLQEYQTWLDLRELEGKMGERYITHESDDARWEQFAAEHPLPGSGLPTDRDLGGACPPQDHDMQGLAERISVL
The note with it: at 1 µM.

For assay [19], the target named is T5, Serine/threonine-protein kinase D2 (Homo sapiens). The note with it: at 10 µM.
The target in assay [20] is T3, Protein kinase C iota type (Homo sapiens). The note with it: at 1 µM.

Homeodomain-interacting protein kinase 3 (Homo sapiens), sequence (Q9H422 whole entry, looked up): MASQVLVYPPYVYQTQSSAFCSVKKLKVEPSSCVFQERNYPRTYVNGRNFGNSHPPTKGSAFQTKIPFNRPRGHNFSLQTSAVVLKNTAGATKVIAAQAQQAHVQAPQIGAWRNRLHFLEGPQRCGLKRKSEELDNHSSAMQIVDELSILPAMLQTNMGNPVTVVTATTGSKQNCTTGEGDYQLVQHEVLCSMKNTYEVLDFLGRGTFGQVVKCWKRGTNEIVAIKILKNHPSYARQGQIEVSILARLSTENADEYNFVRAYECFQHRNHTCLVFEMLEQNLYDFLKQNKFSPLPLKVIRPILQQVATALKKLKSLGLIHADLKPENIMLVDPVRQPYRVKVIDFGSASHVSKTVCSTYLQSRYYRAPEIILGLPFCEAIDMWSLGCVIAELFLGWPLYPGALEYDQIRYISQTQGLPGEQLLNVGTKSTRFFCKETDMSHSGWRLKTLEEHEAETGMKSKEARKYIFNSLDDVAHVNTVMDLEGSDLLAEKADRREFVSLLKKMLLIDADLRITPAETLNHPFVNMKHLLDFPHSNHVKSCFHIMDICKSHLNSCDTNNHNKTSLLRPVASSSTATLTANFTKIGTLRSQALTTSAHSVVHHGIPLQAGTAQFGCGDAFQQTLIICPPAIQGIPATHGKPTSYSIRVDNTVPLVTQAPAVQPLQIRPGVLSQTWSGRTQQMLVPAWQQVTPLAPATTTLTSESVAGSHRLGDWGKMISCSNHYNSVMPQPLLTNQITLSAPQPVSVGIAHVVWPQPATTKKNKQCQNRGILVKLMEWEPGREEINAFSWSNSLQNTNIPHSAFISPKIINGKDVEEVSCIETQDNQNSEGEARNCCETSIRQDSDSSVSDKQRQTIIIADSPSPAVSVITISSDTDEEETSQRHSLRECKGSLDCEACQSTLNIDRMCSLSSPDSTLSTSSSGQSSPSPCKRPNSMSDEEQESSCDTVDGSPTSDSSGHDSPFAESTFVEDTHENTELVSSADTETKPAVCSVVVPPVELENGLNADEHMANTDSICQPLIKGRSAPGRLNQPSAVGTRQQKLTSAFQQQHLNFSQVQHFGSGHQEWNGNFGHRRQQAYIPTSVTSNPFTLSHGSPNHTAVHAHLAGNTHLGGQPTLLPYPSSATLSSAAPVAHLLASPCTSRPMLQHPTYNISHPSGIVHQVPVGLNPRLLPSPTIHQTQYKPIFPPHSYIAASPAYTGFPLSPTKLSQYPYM
Tyrosine-protein kinase HCK (Homo sapiens), sequence (P08631 2-526 limits assumed): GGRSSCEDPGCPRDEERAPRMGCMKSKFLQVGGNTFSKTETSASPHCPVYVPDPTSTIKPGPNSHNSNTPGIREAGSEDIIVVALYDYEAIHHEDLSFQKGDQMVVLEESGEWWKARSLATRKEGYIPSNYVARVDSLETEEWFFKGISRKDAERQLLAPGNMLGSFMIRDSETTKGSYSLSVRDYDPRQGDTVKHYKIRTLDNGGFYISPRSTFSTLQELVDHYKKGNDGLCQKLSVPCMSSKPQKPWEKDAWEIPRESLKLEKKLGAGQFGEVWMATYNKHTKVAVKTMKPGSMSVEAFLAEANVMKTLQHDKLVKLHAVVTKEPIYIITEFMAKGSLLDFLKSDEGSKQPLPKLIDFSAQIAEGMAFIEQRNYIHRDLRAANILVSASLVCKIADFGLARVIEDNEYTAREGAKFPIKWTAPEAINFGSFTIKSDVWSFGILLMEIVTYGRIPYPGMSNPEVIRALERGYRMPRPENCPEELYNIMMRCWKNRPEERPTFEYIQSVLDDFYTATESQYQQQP

As for `COc1ccc2c(c1)c(C1=C(c3c[nH]c4ccccc34)C(=O)NC1=O)cn2CCCN(C)C`, the residual activity in assay [1] amounted to 22%; in assay [2] it was 98%; in assay [3], 56%; in [4], 65%; in assay [5], 53%; in assay [6], 98%. The residual activity in [7] was 72%; in [8], 134%; in [9] it was 104%; in assay [10] it was 27%; in assay [11] it was 10%; in assay [12], 2%. Further, the residual activity was found to be 3% in [13]; 1% in [14]; 62% in [15]; 108% in [16]; 58% in assay [17]; 98% in [18]. Also, the residual activity in [19] came out at 102%.

Regarding `Cn1c2ccccc2c2c3c(c4c5ccccc5n(CCC#N)c4c21)CNC3=O`, the residual activity came to 11% in [2]; 8% in [3]; 31% in assay [4]; 9% in [5]; 69% in assay [6]; 58% in assay [7]. Also, the residual activity in assay [8] came out at 145%; in assay [9] it was 104%; in assay [10] it was 108%; in assay [11], 72%; in assay [12] it was 60%; in assay [16], 5%. In addition, the residual activity in assay [17] was found to be 12%.

In the case of `N#Cc1c(NC(=O)c2cccc3ccccc23)sc2c1CCCC2`, the residual activity in [1] was 99%; in assay [2], 82%; in [3], 64%; in [4], 63%; in [5], 55%; in assay [8] it was 136%. For the same molecule, the residual activity came to 128% in assay [9]; 100% in assay [10]; 91% in assay [11]; 92% in assay [12]; 92% in assay [16]; 83% in [17]. Moreover, in [19], the residual activity stood at 93%.

In the case of `O=C(c1cc2cc(O)ccc2[nH]1)c1cc2cc(O)ccc2[nH]1`, the residual activity in [1] stood at 25%; in assay [2], 39%; in assay [3], 7%; in assay [4] it was 23%; in [5], 5%; in assay [6], 8%. In addition, the residual activity in assay [7] was 3%; in assay [8] it was 65%; in assay [9], 63%; in assay [12], 77%; in [13], 83%; in assay [14], 67%. In addition, the residual activity in assay [16] came out at 80%; in assay [17], 23%.

As for `O=C(NC(NC(=S)Nc1ccc(F)c([N+](=O)[O-])c1)C(Cl)(Cl)Cl)C(c1ccccc1)c1ccccc1` (configuration not stated), the residual activity in assay [1] was determined as 103%; in assay [2], 83%; in assay [3] it was 47%; in assay [4] it was 80%; in assay [5], 38%; in assay [8] it was 76%. Moreover, the residual activity is 42% in [9]; 94% in [10]; 90% in [12]; 97% in assay [13]; 104% in [14]; 88% in [17]. Moreover, the residual activity in [18] and in [19] was 100% in each case.

Regarding `O=C1C(Cl)=C(N2C(=O)CCC2=O)C(=O)c2ccccc21`, the residual activity in assay [1] amounted to 86%; in assay [2] it was 96%; in [4], 71%; in [5], 63%; in assay [6] it was 91%; in assay [8] it was 93%. Moreover, the residual activity in [9] is 130%; in assay [11], 68%; in assay [12], 24%; in [13] it was 92%; in assay [14], 85%; in [20], 118% (inactive). The residual activity amounted to 55% in assay [15]; 72% in [16]; 76% in assay [17]; 99% in assay [18]; 100% in [19].

Take `c1ccc(-c2cnc(Nc3ccc(OCCN4CCCC4)cc3)s2)cc1`: the residual activity amounted to 31% in assay [1]; 77% in assay [2]; 51% in [3]; 57% in [4]; 24% in assay [5]; 71% in [6]. Also, the residual activity in assay [7] came out at 11%; in assay [8] it was 119%; in [9] it was 108%; in assay [10], 109%; in assay [13], 115%; in assay [14], 102%.
